CF NFkB inh – inhibitors of PAF-induced NF-kB signaling, primary screen, cell-based, GFP fluorescence, uHTS. KKLEB NF-kB-GFP reporter, GFP fluorescence overnight. inhibition, % at 5 µM. 360,000 tested, 0.86% active;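 active = at least 50% inhibition at 5 µM, scaled per plate between neutral and stimulator controls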;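 note: PAF is a Pseudomonas aeruginosa culture filtrate used as stimulus; plate controls were PAF-stimulated DMSO wells for no effect and unstimulated DMSO wells for full effect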
MITF TRPM1 inh – inhibitors of MITF-dependent TRPM1 promoter reporter, primary screen, cell-based, SK-MEL-5, single point, luciferase. AID 488899, 2010. SK-MEL-5 TRPM1 promoter luciferase, 24 h. 330,000 tested, 0.83% active. inhibition, % at 12.5 µM;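 active = mean inhibition across replicates of 60% or more, whatever share of single replicates reaches that level; inconclusive = some that reach 60%, reason not given; inactive = mean inhibition across replicates below 60%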
HIF-2a block – HIF-2a reporter inhibitors, primary screen, luminescence, 786-0 RCC cells; 360,000 tested, 0.72% active; inhibition, % at 18.8 µM; AID 624352, 2012; 786-0 RCC cells HIF-2a reporter, luciferase luminescence, overnight;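 active = inhibition of the luminescence signal of 40% or more relative to plate controls, in a single-dose primary screen at 18.75 µM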
Peg3 prom inh-1 – Peg3 promoter-driven luciferase inhibitors, primary screen, cell-based, HeLa, luciferase luminescence | inhibition, % at 20 µM | AID 588405, 2011 | 360,000 tested, 1.7% active | HeLa PEG-Prom luciferase reporter, overnight;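 active = inhibition of at least 50% at 20 µM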
KKLEB cytotox – cytotoxicity in KKLEB CF airway cells, primary screen, cytotoxicity control for CF NF-kB inhibitor project, cell-based, uHTS, fluorescence assay plates; KKLEB CF airway cells viability, ATPlite luminescence, overnight; stronger effect = lower value; cells stimulated with P. aeruginosa culture filtrate; activity change (cytotoxicity), % at 5 µM; 360,000 tested, 0.36% active;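 active = corrected activity change at or below -50% at 5 µM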
Shn3 inh set2 – reduction of Shn3 3'UTR firefly luciferase signal, primary screen, Schnurri-3 inhibitor project, cell-based, Clone20 osteoblasts, set 2. Clone20 osteoblast Shn3 3'UTR firefly luciferase, 24 h. inhibition, % at 12.5 µM. 360,000 tested, 0.52% active;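 active = mean inhibition of at least 75% with every replicate also reaching 75%; inconclusive = mean inhibition at least 75% but some replicate below; inactive = mean inhibition below 75%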;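 note: 0% = median of neutral control wells and 100% = pilot-screen positive control compound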
Peg3 prom inh-2 – Peg3 promoter reporter inhibitors, retest, confirmation, cell-based, HeLa, luciferase reporter, single concentration. shares compounds with Peg3 prom inh-1. 1,300 tested, 84% active. inhibition, % at 20 µM. HeLa PEG-Prom luciferase reporter, luminescence, overnight;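 active = at 20 µM dose, 40% or more inhibition averaged across four replicates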
Numbers without * were called inactive; ? = inconclusive; / = no result given. This is a sample that favours compounds with a hit; in the whole collection about 2.8% have one here.

SMILES	CF NFkB inh	MITF TRPM1 inh	HIF-2a block	Peg3 prom inh-1	KKLEB cytotox	Shn3 inh set2	Peg3 prom inh-2
CCCNC(=O)Cn1cnc2sc(C(=O)N3CCN(Cc4ccc5c(c4)OCO5)CC3)c(C)c2c1=O	17	11	19	8	10	17	/
C[C@@H]1CN([C@@H](C)CO)C(=O)c2cc(Br)cnc2O[C@H]1CN(C)C(=O)Nc1ccc(F)cc1	7	/	12	-8	12	5	/
COCCN1C(=O)CN(S(C)(=O)=O)CC1(C)C(=O)Nc1c(C)cccc1C (stereo not drawn)	/	/	-3	/	/	/	/
CC1=NOC(=O)/C1=C\c1ccc(-c2ccccc2Br)o1	58*	89*	49*	93*	-20	91*	99*
O=C(N/N=C/c1c(O)ccc2ccccc12)c1ccc(CO)nc1	-10	46	22	55*	-4	82	70*
Oc1c(Cl)cc(Cl)c2cccnc12	20	22	15	64*	-26	16	66*
Cc1nnsc1C(=O)Nc1ccc(S(=O)(=O)N2CCCC(C)C2)cc1 (stereo not drawn)	-27	13	1	-4	10	26	/
Nc1nnc(Sc2ncccc2[N+](=O)[O-])s1	-14	13	9	9	7	-21	/
O=C(O)c1ccc(CN2C(=O)c3cccc4c([N+](=O)[O-])ccc(c34)C2=O)cc1	15	12	-9	103*	13	73	90*
CCOc1ccc(Oc2ccc(NC(=O)CSc3nncn3C)cc2)cc1	0	-8	-28	-20	-12	-11	/
CCOC(=O)C1CCCN(Cc2ccc(OC)c(OCc3ccccc3)c2)C1 (stereo not drawn)	-13	-7	27	13	-7	-4	/
O=C(Nc1nc2cc3c(cc2s1)OCCO3)c1ccco1	-1	?	71*	66*	-37	53	62*
O=C(CSc1cn[nH]n1)Nc1ccccc1C(=O)O	-26	8	8	19	5	8	/
c1ccc(CCCNCCCn2cnc3c(OCc4ccccc4)ncnc32)cc1	1	78*	-17	56*	10	0	83*
C=CCc1cccc(/C=N/NC(=O)C(C)Nc2cccc(C)c2)c1O (stereo not drawn)	38	14	21	50*	-13	-2	44*
CC1(C)CC(NCCN2CCN(C3=CC(=C(C#N)C#N)CC(C)(C)C3)CC2)=CC(=C(C#N)C#N)C1	9	0	9	50*	-9	-2	44*
Oc1ccc(C23CCCC2C2(CCCC2)c2ccc(O)cc2O3)c(O)c1 (stereo not drawn)	19	5	24	51*	1	20	44*
O=C(Nc1cccc(S(=O)(=O)N2CCOCC2)c1)c1ccc2c(=O)n3c(nc2c1)CCCCC3	-13	6	11	51*	-6	63	51*
COc1ccccc1OCC(=O)NCC1CCCN(Cc2cnn(C(C)C)c2)C1 (stereo not drawn)	16	-5	6	6	-14	-8	/
CCc1ccc(O)c(CNCCNCc2cc(CC)ccc2O)c1	-3	49	28	91*	-27	86*	92*
O=C1/C(=C\c2cccc(O)c2O)SC(=S)N1Cc1ccccc1	-18	10	3	66*	2	33	62*
COC(=O)C1=C(C)NC(=O)NC1c1cc(Cl)ccc1OC (stereo not drawn)	7	1	8	11	4	8	/
Cc1ccc2sc(N(CCCN(C)C)C(=O)c3ccc(S(=O)(=O)N(C)C4CCCCC4)cc3)nc2c1C	36	77*	-11	104*	-17	0	100*
Cc1ccc(C(=O)Nc2cccc(C(F)(F)F)c2)cc1NC(=O)c1csc(-c2ccncc2)n1	29	-8	-29	39	-3	23	/
Cc1cccc(N=C2Sc3nc4c(C)c(C)ccc4cc3CN2CCN2CCOCC2)c1	0	-3	-14	55*	-5	-14	57*
SMILES	CF NFkB inh	MITF TRPM1 inh	HIF-2a block	Peg3 prom inh-1	KKLEB cytotox	Shn3 inh set2	Peg3 prom inh-2
Cc1cc(C)cc(NC(=O)Nc2ccc3c(c2)N(C)C(=O)CS3)c1	24	-3	-49	25	1	2	/
COc1ccc(S(=O)(=O)N2c3ccccc3OCC2c2ccccc2)cc1 (stereo not drawn)	12	22	29	50*	-13	13	46*
COc1ccc(CCC(=O)Nc2cccc(S(=O)(=O)N3CCCCCC3)c2)cc1OC	14	20	13	15	-4	24	/
O=C(OCc1ccccc1)N1CCC2CC1c1cc(-c3cc4ccccc4o3)ccc12 (stereo not drawn)	8	/	-6	21	-12	8	/
COc1ccc(C(=O)NNC(=O)c2ccc(F)c(S(=O)(=O)N3CCOCC3)c2)cc1	7	6	11	4	-18	-2	/
Cc1cc(C)c2c(N)c3cccc(C)c3nc2n1	-198	66*	-58	107*	-4	-21	99*
Cc1nn(C)c(C)c1NC(=O)CSc1nc(Cc2ccccc2)nc2c1cnn2-c1ccccc1	0	-7	1	96*	-6	15	1
N#C/C(=C\c1ccc(OC(=O)c2ccc(Cl)s2)cc1)c1nc2ccccc2[nH]1	-36	-66	-48	-145	8	-52	/
NC(c1csc(Nc2cc(NCCCO)ncn2)n1)c1ccccc1Cl (stereo not drawn)	15	/	14	1	-5	-9	/
COc1ccc(CN2CCN(C(=O)c3cc(-c4cccnc4)nc4ccc(Cl)cc34)CC2)c(OC)c1OC	2	-4	12	94*	-22	21	56*
COc1ccc(-n2cc(CNC3CCN(C)CC3)c(-c3cccc(F)c3)n2)cc1	14	-1	-3	52*	-7	-1	60*
CCOC(=O)c1cc2sccc2n1CC(=O)O	-6	-6	11	0	0	-6	/
O=C1C(Cl)=C(Nc2ccccc2)C(=O)c2ccccc21	93*	90*	97*	102*	-83*	96*	98*
